The record followed here is PubChem BioAssay (NCI).

Among the test systems are NCI-H23 lung; NCI-H226 lung; NCI-H322M lung; HOP-62 NSCLC; NCI-H460 lung; NCI-H522 lung; A549/ATCC NSCLC; 786-0 renal; DU-145 prostate; K-562 leukemia; MALME-3M melanoma; MDA-MB-231 breast; RXF 393 renal; SF-268 CNS; SF-539 CNS; UACC-257 melanoma; M14 melanoma; COLO 205 colon; SF-295 CNS; HOP-92 NSCLC.
Assay in all cases: NCI-60 one-dose screen, 48 h (100 = growth as untreated, 0 = no growth, -100 = all killed)
Holding throughout (details): 10 µM unless noted

About 83,000 compounds went through this panel and 20% of them were active in at least one assay; those are over-represented in the sample as a whole.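 Note: values are percent growth. 100 is the growth of untreated cells, values between 100 and 0 indicate rising inhibition; between -100 and 0 indicates cell death.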 Unmarked numbers belong to inactive results. The source made the active and inactive calls. Rule for the calls: active = growth percent below 10; inactive = the rest.

Take `O=C1C=CC(=O)N1c1ccccc1`: the growth in the assay on NCI-H23 lung is 98.2%; with NCI-H226 lung, 87.7%; in the assay with NCI-H322M lung, 110%; with HOP-62 NSCLC, 92%; in the assay on NCI-H460 lung, 110%; in the assay on NCI-H522 lung, -51.8% (active). Moreover, the growth is 102% in the assay on A549/ATCC NSCLC; 94.5% in the assay with 786-0 renal; 109% in the assay with DU-145 prostate; 52.6% with K-562 leukemia; 101% in the assay with MALME-3M melanoma; 78.6% with MDA-MB-231 breast. For the same molecule, the growth is 88.7% in the assay with RXF 393 renal; 112% in the assay on SF-268 CNS; 100% with SF-539 CNS; 96.9% with UACC-257 melanoma; 94.2% in the assay with M14 melanoma.

`CCOC(=O)c1[nH]c(C#N)c(C(=O)OCC)c1C`: the growth in the assay with NCI-H23 lung was 101%; in the assay on NCI-H226 lung, 95.9%; with NCI-H322M lung, 93.6%; in the assay with HOP-62 NSCLC, 101%; with NCI-H460 lung, 114%; with NCI-H522 lung it was 97.9%. Moreover, the growth in the assay with A549/ATCC NSCLC is 98%; in the assay with 786-0 renal, 86.9%; in the assay on COLO 205 colon, 131%; with DU-145 prostate, 106%; in the assay with MALME-3M melanoma, 109%; with MDA-MB-231 breast, 102%. The growth was 90.5% in the assay with RXF 393 renal; 111% in the assay with SF-268 CNS; 89.3% in the assay on SF-295 CNS; 104% in the assay with SF-539 CNS; 104% with UACC-257 melanoma; 109% with M14 melanoma.

For `CN(C)c1ccc2cc3c(cc2c1)Oc1ccccc1N3.[Cl][Zn][Cl]`, the growth in the assay on NCI-H23 lung was 78.7%; with NCI-H226 lung, 91.2%; with NCI-H322M lung it was 84.7%; in the assay with HOP-62 NSCLC it was 105%; in the assay with NCI-H460 lung, 96.8%; in the assay with NCI-H522 lung, -7.15% (active). In addition, the growth in the assay with A549/ATCC NSCLC is 91.8%; in the assay on 786-0 renal, 104%; in the assay with COLO 205 colon it was 19.2%; with DU-145 prostate it was 90.9%; in the assay on K-562 leukemia, 12.1%; in the assay with MDA-MB-231 breast it was 0.0703% (active). Further, the growth with RXF 393 renal is 95.6%; in the assay with SF-268 CNS, 83.8%; with SF-295 CNS it was 97.2%; in the assay on SF-539 CNS it was 99.9%; with UACC-257 melanoma it was 81.5%; with M14 melanoma it was 102%.

Take `Clc1ccc(-n2ncc3c(NCCCN4CCOCC4)ncnc32)cc1`: the growth in the assay on NCI-H23 lung was 87.6%; in the assay with NCI-H226 lung it was 91.8%; in the assay with NCI-H322M lung it was 89.8%; in the assay with HOP-62 NSCLC it was 87.7%; in the assay on NCI-H460 lung, 102%; in the assay on NCI-H522 lung, 94.7%. For the same molecule, the growth is 107% with 786-0 renal; 87.4% in the assay with COLO 205 colon; 104% with DU-145 prostate; 94.2% in the assay on K-562 leukemia; 95.7% in the assay with MALME-3M melanoma; 83.2% in the assay with MDA-MB-231 breast. The growth was 90.3% in the assay on RXF 393 renal; 99.1% in the assay on SF-268 CNS; 99.4% in the assay on SF-295 CNS; 97% with SF-539 CNS; 97.2% with M14 melanoma.

As to `CCCCCCCCCCCCNCCCc1ccccc1`, the growth in the assay on NCI-H23 lung was 89.2%; with NCI-H226 lung it was 96.6%; with NCI-H322M lung it was 91.1%; in the assay with HOP-62 NSCLC, 95%; in the assay with NCI-H460 lung it was 83.9%; with NCI-H522 lung, 63.6%. For the same molecule, the growth with 786-0 renal is 69.4%; in the assay with COLO 205 colon, -50.8% (active); in the assay on DU-145 prostate it was 84%; in the assay on K-562 leukemia, 2.28% (active); with MALME-3M melanoma, 82.5%; in the assay with MDA-MB-231 breast it was 61.3%. Further, the growth in the assay with SF-268 CNS is 80.6%; in the assay on SF-295 CNS it was 102%; with SF-539 CNS it was 69.6%; in the assay on UACC-257 melanoma it was 82%; in the assay with M14 melanoma, 52%.

On to `Cc1ccc2c(c1)sc(-c1ccc(N(C)C)cc1)[n+]2C`, for which the growth in the assay with NCI-H23 lung is 12.2%; with NCI-H226 lung, 17.8%; in the assay with NCI-H322M lung, 12.7%; in the assay with HOP-62 NSCLC, 1.81% (active); in the assay on HOP-92 NSCLC, -38.6% (active); with NCI-H522 lung it was 8.21% (active). Moreover, the growth in the assay on A549/ATCC NSCLC was 26.6%; in the assay on 786-0 renal, 7.31% (active); in the assay on COLO 205 colon, -83% (active); in the assay on DU-145 prostate it was 20.4%; in the assay with K-562 leukemia, -21.7% (active); in the assay on MALME-3M melanoma, 0.435% (active). Also, the growth in the assay with MDA-MB-231 breast is 2.82% (active); in the assay with RXF 393 renal, 39.7%; with SF-268 CNS, 18.5%; in the assay with SF-295 CNS, -5.75% (active); in the assay on SF-539 CNS it was 12.5%; with UACC-257 melanoma it was 4.53% (active).

Consider `Cc1cc2cccnc2c2ncccc12`, for which the growth with NCI-H23 lung is 18.7%; with NCI-H226 lung, -2.12% (active); in the assay with NCI-H322M lung, 40.4%; in the assay with HOP-62 NSCLC, 12%; in the assay with HOP-92 NSCLC, 44.6%; in the assay on NCI-H522 lung, 22.1%. Also, the growth in the assay on A549/ATCC NSCLC is 12.3%; with 786-0 renal, 18.9%; in the assay with COLO 205 colon, 9.8% (active); in the assay with DU-145 prostate, 20.7%; in the assay with K-562 leukemia, 14.3%; in the assay on MALME-3M melanoma, 49.3%. For the same molecule, the growth is 44.2% in the assay with MDA-MB-231 breast; 13.3% with RXF 393 renal; 15.9% in the assay with SF-268 CNS; 28.5% in the assay with SF-295 CNS; 13% in the assay with SF-539 CNS; -1.02% (active) with UACC-257 melanoma.

As to `O=C(c1ccccc1)C(Br)C(Br)c1ccccc1` (configuration not stated), the growth in the assay on NCI-H23 lung is 104%; with NCI-H226 lung it was 109%; in the assay on NCI-H322M lung, 121%; in the assay with HOP-62 NSCLC, 103%; in the assay with NCI-H460 lung, 103%; in the assay on A549/ATCC NSCLC, 99.2%. Moreover, the growth with COLO 205 colon was 6.72% (active); in the assay with DU-145 prostate, 94.7%; in the assay with K-562 leukemia, 6.6% (active); with MALME-3M melanoma it was -3.62% (active); in the assay on MDA-MB-231 breast, 112%; in the assay with RXF 393 renal, 33.6%. Besides, the growth with SF-268 CNS is 102%; in the assay with SF-295 CNS, 82.4%; in the assay on SF-539 CNS, 108%; in the assay on UACC-257 melanoma, 17.3%; with M14 melanoma, 2.17% (active).

As for `NNc1ccc(Cl)cc1Cl`, the growth was 82.7% in the assay with NCI-H23 lung; 86.3% with NCI-H226 lung; 77.3% with NCI-H322M lung; 64.9% with HOP-62 NSCLC; 97.5% with NCI-H460 lung; 53.6% in the assay with NCI-H522 lung. Moreover, the growth with A549/ATCC NSCLC was 82.9%; with 786-0 renal, 86.5%; in the assay with COLO 205 colon it was 91.5%; in the assay with DU-145 prostate it was 108%; with K-562 leukemia, 13.4%; in the assay with MALME-3M melanoma, 104%. Further, the growth was 102% in the assay with RXF 393 renal; 71.7% in the assay with SF-268 CNS; 76.6% in the assay on SF-295 CNS; 94.5% in the assay on SF-539 CNS; 67.6% with M14 melanoma.
